Reference: PubChem BioAssay
Calls of active or inactive are those of the source. The rule behind the calls is not given here.

target: Pantothenate synthetase (Mycobacterium tuberculosis (strain ATCC 25618 / H37Rv)) (UniProt P9WIL5); experiment: Recombinant Mtb pantothenate synthetase (PanC) inhibitors, coupled enzyme, confirmatory (AID 375); conditions: coupled enzyme assay; at 10 µM, active compounds read high;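 note: 0% = full reaction with vehicle and 100% = no enzyme background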
Sequence (P9WIL5 whole entry, looked up): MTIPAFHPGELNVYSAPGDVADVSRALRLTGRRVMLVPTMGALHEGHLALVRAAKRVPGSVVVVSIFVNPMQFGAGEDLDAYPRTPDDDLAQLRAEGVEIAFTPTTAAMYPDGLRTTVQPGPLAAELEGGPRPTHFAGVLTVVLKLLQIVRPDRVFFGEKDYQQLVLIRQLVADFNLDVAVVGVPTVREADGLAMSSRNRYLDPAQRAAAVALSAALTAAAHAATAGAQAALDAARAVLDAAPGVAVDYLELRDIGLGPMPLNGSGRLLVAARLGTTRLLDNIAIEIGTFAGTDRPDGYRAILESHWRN

**Q.** Which inhibition does the source give for CCOC(=O)C1=C(CC)Nc2ccccc2N=C1NC(=O)Cn1cnc2ccccc2c1=O here?
**A.** 0% (inactive)

**Q.** For COC(=O)c1ccc(C2C(C#N)=C(N)Oc3cc(C)n(C)c(=O)c32)cc1 (configuration not stated), which inhibition is on record?
**A.** 0% (inactive)

**Q.** How did the inhibition turn out when COC(=O)c1cc(O)c(OCc2ccccc2)c(O)c1 was run?
**A.** 0% (inactive)

**Q.** Which inhibition does the source give for Cc1nnc(SCC(=O)NCc2ccc3c(c2)OCO3)s1 here?
**A.** 5% (inactive)

**Q.** Which inhibition does the source give for CCN(CC)CCN1C(=O)C(=O)/C(=C(/O)c2c(C)[nH]c(C(=O)OC)c2C)C1c1ccccc1OC (configuration not stated) here?
**A.** 0% (inactive)

**Q.** How did the inhibition turn out when O=C(O)CCc1ccc(-c2cccs2)n1CCC(=O)O was run?
**A.** 1% (inactive)

**Q.** For c1ccc(CC2CCN(Cc3nc(-c4ccccc4)no3)CC2)cc1, which inhibition is on record?
**A.** 3% (inactive)

**Q.** How did the inhibition turn out when COc1ccc(-c2nc(C#N)c(N3CCOCC3)o2)cc1OC was run?
**A.** 0% (inactive)

**Q.** CCCCCn1c(N2CCN(Cc3ccccc3)CC2)nc2c1c(=O)[nH]c(=O)n2C was tested. Which inhibition did it give?
**A.** 6% (inactive)

**Q.** Which inhibition does the source give for CSc1nc2c(ccc3ccccc32)o1 here?
**A.** 2% (inactive)

**Q.** How did the inhibition turn out when CCOC(=O)CC1(CC(=O)OCC)NC(=O)c2c(C)sc(C(=O)OCC)c2N1 was run?
**A.** 1% (inactive)

**Q.** Which inhibition does the source give for N#Cc1c(SCC(=O)N2CCOCC2)nsc1SCC(=O)N1CCOCC1 here?
**A.** 0% (inactive)

**Q.** With CCc1nc(SCC(=O)Nc2nccs2)c2oc3ccccc3c2n1 as the compound, how does the inhibition read?
**A.** 0% (inactive)

**Q.** For CC(=O)Nc1ccc(S(=O)(=O)N2CCN(C(=O)CCC3CCCC3)CC2)cc1, which inhibition is on record?
**A.** 0% (inactive)

**Q.** For COC(=O)c1nnn(-c2ccccc2)c1N, which inhibition is on record?
**A.** 4% (inactive)

**Q.** How did the inhibition turn out when Cc1ccc(-n2c(-c3ccncc3)nnc2-c2cccs2)cc1 was run?
**A.** 1% (inactive)

**Q.** For CC(=O)c1cccc(S(=O)(=O)NCC(c2ccco2)N2CCCCC2)c1 (configuration not stated), which inhibition is on record?
**A.** 0% (inactive)
